Assay outcomes (PubChem)
Compounds with a hit are over-represented: about 2.2% of the library has one in this group of screens.
ATXN2 expr inh: Primary qHTS for Inhibitors of ATXN expression | HEK-293 ATXN2-luciferase reporter, luminescence, 24 h | Potency, µM (highest dose often 57 µM), most hits filed as inhibitors | actives 0.72% (n = 360,000); further: nearly all actives have a fitted effect of over 55% in size
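qHTS (up to 57 uM final) was run with 24 h compound exposure of reporter cells at 37 °C. Each well was multiplexed: SteadyGlo luminescence measured ATXN2-luciferase expression after a fluorogenic Gly-Phe-AFC viability readout (25 uM final).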
HepG2 tox-1: qHTS for Inhibitors of TGF-b: Cytotox Counterscreen; HepG2 CAGA-GFP viability, ATP luminescence, 18 h; actives 0.76% (n = 410,000); AID 588856, 2011; Potency, µM (top dose mostly 46.1 µM), most hits filed as cytotoxic
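HepG2 CAGA-GFP cells (1000/well, DMEM with 1% FBS) received compound, then TGF-beta at 500 pg/mL final, and were incubated 18 hours at 37 degrees C. Viability was read by CellTiter-Glo luminescence. Media-only wells were set as complete cell-killing and DMSO as no toxicity.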
TGFb SMAD3 inh: qHTS for Inhibitors of TGF-b. actives 1.2% (n = 410,000). AID 588855, 2011. Potency, µM (doses to about 46.1 µM), usual class: inhibitors. HepG2 CAGA-GFP TGF-b/SMAD3 reporter, GFP fluorescence, 18 h; TGF-beta stimulated, 500 pg/mL final; further: nearly all actives have a fitted effect of over 65% in size
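Inhibition was scored as loss of TGF-beta-induced (500 pg/mL final, 18 hours, 37 degrees C) GFP in HEPG2 cells carrying a CAGA-GFP reporter, in DMEM with 1% FBS. Well GFP was summed per cell; Activity was normalised to unstimulated and stimulated DMSO wells, then concentration-response fitting.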
IDH1 R132H inh: qHTS for Inhibitors of mutant isocitrate dehydrogenase 1 (IDH1): qHTS. IDH1-R132H enzyme, NADPH consumption, diaphorase/resazurin fluorescence. Potency, µM (top dose mostly 76.6 µM), hits mostly inhibitors. Isocitrate dehydrogenase [NADP] cytoplasmic (Homo sapiens), O75874. AID 602179, 2012. actives 0.093% (n = 390,000); further: nearly all actives have a fitted effect of over 65% in size
Target sequence (O75874 whole entry R132H, stated change not applied): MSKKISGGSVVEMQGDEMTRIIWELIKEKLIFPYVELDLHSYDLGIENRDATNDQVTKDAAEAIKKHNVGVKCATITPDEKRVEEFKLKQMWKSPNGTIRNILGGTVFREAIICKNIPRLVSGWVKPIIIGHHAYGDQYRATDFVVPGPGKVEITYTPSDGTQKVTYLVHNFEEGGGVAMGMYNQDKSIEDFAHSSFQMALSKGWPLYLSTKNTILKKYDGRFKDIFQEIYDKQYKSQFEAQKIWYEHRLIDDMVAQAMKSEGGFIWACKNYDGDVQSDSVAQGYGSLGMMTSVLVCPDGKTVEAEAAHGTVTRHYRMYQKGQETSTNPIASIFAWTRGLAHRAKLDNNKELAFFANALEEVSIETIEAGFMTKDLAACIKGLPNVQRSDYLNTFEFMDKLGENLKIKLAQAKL
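IDH1-R132H (0.5 ug/mL dispensed) in pH 7.5 Tris buffer was preincubated 30 min with compound, then given a substrate mix of 0.016 mM NADPH and 2 mM alpha-KG for 80 min at room temperature; remaining NADPH was read by diaphorase/resazurin fluorescence.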
LDHA block: qHTS assay for inhibitors of human lactate dehydrogenase; L-lactate dehydrogenase A chain (Homo sapiens), P00338; purified LDHA, NADH/diaphorase-resazurin fluorescence; active compounds read low; activity change, % (values are at about 110 or 230 µM); actives 0.15% (n = 480,000); AID 1347041, 2019; in the data active means activity change below about -30%; inconclusive means mostly about -25% to -30%
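Resorufin fluorescence (ex540/em590), read at 0 and 20 min after diaphorase/resazurin addition, reports the NADH left after a 5 min room-temperature reaction of 2 nM human LDH5 with 0.06 mM NADH and 0.2 mM pyruvate.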
ATXN viability: Viability Counterscreen for Primary qHTS for Inhibitors of ATXN expression; actives 0.49% (n = 400,000); S2 cells (HEK-293 line with an ATXN2-luciferase reporter) viability, CellTiter-Fluor protease fluorescence, 24 h; Potency, µM (titrated, usually from 56.7 µM), hits mostly cytotoxic; AID 651635, 2014; further: nearly all actives have a fitted effect of over 40% in size
TGFb confirm: qHTS for Inhibitors of TGF-b: Confirmation of Cherry Picks; shares compounds with TGFb SMAD3 inh; HepG2 CAGA-GFP TGF-b reporter, GFP fluorescence, 18 h; cells stimulated with TGF-beta, 500 pg/mL; Potency, µM (series often up to 46.1 µM), most hits filed as inhibitors; actives 63% (n = 1,600); further: nearly all actives have a fitted effect of over 65% in size
HepG2 tox-2: qHTS for Inhibitors of TGF-b: Cytotox Counterscreen for Cherry Picks | Potency, µM (doses to about 46.1 µM), hits mostly inhibitors | shares compounds with TGFb SMAD3 inh | actives 27% (n = 1,600) | HepG2 CAGA-GFP viability, ATP luminescence, 18 h; cells stimulated with TGF-beta, 500 pg/mL | AID 720535, 2013; further: nearly all actives have a fitted effect of over 70% in size
CCL64 TGFb inh: qHTS for Inhibitors of TGF-b: CCL64 Cells Orthogonal Assay for Cherry Picks. shares compounds with TGFb SMAD3 inh. CCL64 CAGA-GFP reporter, TGF-b stimulated, GFP fluorescence, 18 h. Potency, µM (highest dose often 46.1 µM), most hits filed as inhibitors. actives 41% (n = 1,600). AID 720536, 2013; further: nearly all actives have a fitted effect of over 65% in size
COP TGFb inh: qHTS for Inhibitors of TGF-b: Hit Validation in HepG2 Cells using COP promoter. HepG2 COP-GFP TGF-b reporter, GFP fluorescence, 18 h; cells stimulated by added recombinant TGF-beta. AID 720537, 2013. shares compounds with TGFb SMAD3 inh. actives 3% (n = 1,600). Potency, µM (titrated, usually from 46.1 µM), actives largely listed as inhibitors; further: nearly all actives have a fitted effect of over 70% in size
Of the large screens only hits and unclear results are named; the others gave an inactive call (follow-up assays come after a bar, where shown). Unless noted, the call rests on the fitted dose curve; in most records, active means well fitted curve in the direction sought with a large enough effect; inconclusive means small, poorly fitted or top-dose-only effect, or another doubt; inactive means no such curve, though single readings can be large; an effect the other way counts as inactive or inconclusive.

COc1ccc(NC(=O)c2c(Nc3ccccc3)sc(C(=O)c3ccc(F)cc3)c2N)cc1	ATXN2 expr inh inconclusive, TGFb SMAD3 inh 3.16µM | TGFb confirm inactive | HepG2 tox-2 inactive | CCL64 TGFb inh inconclusive | COP TGFb inh inactive
O=C(O)c1ccc(C[n+]2c(-c3ccccc3)csc2Nc2ccccc2)cc1	none
Cc1ccc(Cl)cc1N1CCN(C(=O)c2cc3c(=O)[nH]c4ccccc4c3n2C)CC1	TGFb SMAD3 inh inconclusive, ATXN viability inconclusive | TGFb confirm inconclusive | HepG2 tox-2 inconclusive | CCL64 TGFb inh inactive | COP TGFb inh inactive
COc1cc2c(cc1OC)NC(=O)C2	none
CC=Cc1cc2c(c(=O)o1)C(=O)C(O)C(C)O2 (configuration not stated)	ATXN2 expr inh inconclusive, TGFb SMAD3 inh 11µM (no result: ATXN viability) | TGFb confirm 5.2µM | HepG2 tox-2 21µM | CCL64 TGFb inh inconclusive | COP TGFb inh inactive
CC1CCc2[nH]c3ccc(C(=O)N4CCCC(C(F)(F)F)C4)cc3c2C1 (configuration not stated)	TGFb SMAD3 inh 14µM | TGFb confirm inconclusive | HepG2 tox-2 inconclusive | CCL64 TGFb inh 21µM | COP TGFb inh inactive
CCC(=O)N(Cc1cc(=O)[nH]c2ccccc12)c1ccccc1	none
Oc1c(C(c2ccccn2)N2CCCCC2)cc(Cl)c2cccnc12 (configuration not stated)	ATXN2 expr inh inconclusive, TGFb SMAD3 inh 7.94µM | TGFb confirm inconclusive | HepG2 tox-2 inconclusive | CCL64 TGFb inh inconclusive | COP TGFb inh inactive
O=C(Nc1ccc(F)cc1F)Nc1csc2ccccc12	TGFb SMAD3 inh inconclusive
O=C(NCCCCCCNC(=O)c1ccccc1O)c1ccccc1O	TGFb SMAD3 inh 8.91µM | TGFb confirm inconclusive | HepG2 tox-2 inconclusive | CCL64 TGFb inh inconclusive | COP TGFb inh inactive
CC1=Nc2cc(C(=O)NCCCN3CCOCC3)ccc2Sc2c(C)ccc(C)c21	TGFb SMAD3 inh inconclusive
O=C(CN1CCCC1)Nc1ccc([N+](=O)[O-])cc1Cl	none
Cc1cc(N2CCN(c3ccccc3)CC2)n2cc(-c3ccccc3)nc2n1	TGFb SMAD3 inh inconclusive, ATXN viability inconclusive | TGFb confirm inconclusive | HepG2 tox-2 inactive | CCL64 TGFb inh inactive | COP TGFb inh inactive
COc1ccc(-c2cnnn2-c2ccc(NC(=O)c3ccco3)cc2)cc1OC	none
COc1ccc2cc([C@H](C)C(=O)N(C)Cc3ccccc3N3CCCC3)ccc2c1	TGFb SMAD3 inh 10µM | TGFb confirm 8.2µM | HepG2 tox-2 inconclusive | CCL64 TGFb inh inconclusive | COP TGFb inh inactive
COc1ccc(C(CCNCc2ccc(F)cc2)c2ccc(F)cc2)cc1 (configuration not stated)	ATXN2 expr inh inconclusive, HepG2 tox-1 7.9µM, TGFb SMAD3 inh 2.8µM, ATXN viability inconclusive | TGFb confirm inconclusive | HepG2 tox-2 16µM | CCL64 TGFb inh inconclusive | COP TGFb inh inconclusive
Cc1ccc(-c2csc(C(O)(c3ccccc3)C(F)(F)F)n2)cc1C (configuration not stated)	TGFb SMAD3 inh inconclusive, ATXN viability inconclusive (no result: IDH1 R132H inh)
CN(C(=O)CSc1nncn1C)C1CCCN(Cc2ccccc2F)C1 (configuration not stated)	none
CCOc1ccc(NC(=O)CN(C)C(=O)CSCc2cccc(C)c2)cc1OCC	none
CCC1NC(=O)c2cccnc2-n2c1nc1cc(OC)c(OC)cc1c2=O (configuration not stated)	none
CC(=O)N1CCc2c(sc(NC(=O)c3ccc([N+](=O)[O-])o3)c2C(N)=O)C1	TGFb SMAD3 inh 3.5µM, ATXN viability 20µM (no result: ATXN2 expr inh) | TGFb confirm 4.6µM | HepG2 tox-2 5.8µM | CCL64 TGFb inh inconclusive | COP TGFb inh inconclusive
CC(C)C[C@H]1CN([C@@H](Cc2ccc(O)cc2)CN2CCC[C@@H]2CN2C(=S)NC[C@@H]2Cc2ccccc2)C(=S)N1CC1CCCCCC1	ATXN2 expr inh inconclusive, TGFb SMAD3 inh 10µM, ATXN viability inconclusive (no result: IDH1 R132H inh) | TGFb confirm inconclusive | HepG2 tox-2 inactive | CCL64 TGFb inh inconclusive | COP TGFb inh inactive
N#Cc1ccc(NC(=O)CCC(=O)c2ccc3c(c2)CCC3)cc1	none (no result: ATXN2 expr inh, HepG2 tox-1, TGFb SMAD3 inh, IDH1 R132H inh, ATXN viability)
CC(C)(C)CN1CCN(Cc2nc(-c3ccc(F)cc3)cs2)CC1CCO (configuration not stated)	TGFb SMAD3 inh inconclusive | TGFb confirm inconclusive | HepG2 tox-2 inconclusive | CCL64 TGFb inh inactive | COP TGFb inh inactive
COc1ccc(C)cc1N=Nc1ccc(O)c2ncccc12	TGFb SMAD3 inh 7.08µM (no result: ATXN2 expr inh) | TGFb confirm 6.51µM | HepG2 tox-2 inactive | CCL64 TGFb inh 2.31µM | COP TGFb inh inactive
O=C(c1ccc(CSc2nc3ccncc3n2Cc2ccccc2)cc1)N1CCCCCC1	TGFb SMAD3 inh inconclusive, ATXN viability inconclusive
C[C@H](CO)N1C[C@H](C)[C@@H](CN(C)S(=O)(=O)c2ccccc2)Oc2c(NC(=O)Nc3ccc(C(F)(F)F)cc3)cccc2C1=O	ATXN2 expr inh inconclusive, TGFb SMAD3 inh 10µM, ATXN viability inconclusive | TGFb confirm 21µM | HepG2 tox-2 inconclusive | CCL64 TGFb inh inconclusive | COP TGFb inh inactive
COC(=O)c1c(NC(NC(C)=O)C(Cl)(Cl)Cl)sc2c1CCCC2 (configuration not stated)	TGFb SMAD3 inh 12.6µM | TGFb confirm 14.6µM | HepG2 tox-2 inactive | CCL64 TGFb inh 16.4µM | COP TGFb inh inactive
